# Measurements reported in PubChem BioAssay.
# Molecular target: Concanavalin-A (Canavalia ensiformis) (UniProt P02866)
# Test: compounds binding concanavalin A lectin – biochemical, small-molecule microarray, Alexa647 label, 635 nm, artefact control for SMM control protein annotation, primary screen (AID 1127);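 note: z combines 667 nm emission intensity with signal-to-noise across three replicate slides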
# Details: ConA-A647 binding fluorescence, higher = more signal
# Concanavalin-A (Canavalia ensiformis), sequence (P02866 whole entry, looked up): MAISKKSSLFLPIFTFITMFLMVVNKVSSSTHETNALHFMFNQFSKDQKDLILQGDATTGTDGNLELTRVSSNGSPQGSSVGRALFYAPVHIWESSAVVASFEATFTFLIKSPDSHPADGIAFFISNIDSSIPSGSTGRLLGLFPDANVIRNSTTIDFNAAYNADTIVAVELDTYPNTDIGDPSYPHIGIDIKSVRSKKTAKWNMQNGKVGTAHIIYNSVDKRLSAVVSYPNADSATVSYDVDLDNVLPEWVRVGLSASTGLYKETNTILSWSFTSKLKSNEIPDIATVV
row,SMILES,composite z-score
1,C=C(COC)/C(=C/C[C@H](OC(=O)c1ccncc1)c1ccc(OCCO)cc1)c1cnc2ccccc2c1,1.17
2,COc1ccc(C#Cc2ccc3c(c2)[C@]2(C(=O)N3)[C@H](c3ccccc3OCCO)N3[C@H](c4ccccc4)[C@H](c4ccccc4)OC(=O)[C@H]3[C@@H]2C(=O)O)cc1,1.15
3,C=CC[C@]1(C(=O)N2CCCCC2)N=C(c2ccc(OCCCO)cc2)O[C@H]1c1ccccc1,0.387
4,COCCOC(=O)N1C(=O)[C@@]2(c3cc(C#Cc4ccc(OC)cc4)ccc31)[C@H](C(N)=O)[C@H]1C(=O)O[C@H](c3ccccc3)[C@H](c3ccccc3)N1[C@@H]2c1ccccc1OCCO,1.17
5,O=C1OCCC/C=C\[C@H]2OC34C=CCN(Cn5nnc6ccccc65)C(=O)[C@H]3N(CCO)C(=O)[C@@H]4C12 (some centres undefined),0.216
6,C=CCN1C(=O)[C@@]2(O[C@@H](CCO)[C@H]([Si](C)(C)c3ccc(OC)cc3)[C@H]2C)c2cc(NC(=O)c3ccc(OC)cc3)ccc21,1.03
7,COc1ccc(C(O)C2C=CC3C(=O)N(c4ccccc4)C(=O)C3N2Nc2ccccc2F)cc1OCc1ccccc1 (centres undefined),1.13
8,CCCCCN1CC=CC23O[C@@H]4/C=C\CCCOC(=O)C4[C@H]2C(=O)N(CCCO)[C@@H]3C1=O (some centres undefined),0.256
9,CN(C)C(=O)[C@@]1(Cc2ccccc2)N=C(c2ccc(OCCCO)cc2)O[C@H]1c1ccccc1N=[N+]=[N-],1.13
10,O=C1OCC=C[C@H]2OC34C=CCN(CCN5CCOCC5)C(=O)[C@H]3N(CCCO)C(=O)[C@@H]4[C@@H]12 (some centres undefined),0.551
11,CN(C)C(=O)[C@]1(Cc2ccccc2N=[N+]=[N-])N=C(c2ccc(OCCCO)cc2)O[C@@H]1c1ccccc1,1.13
12,COc1ccc(C(=O)Nc2ccc(CN3C(=O)[C@@]4(O[C@@H](CCO)[C@H]([Si](C)(C)c5ccc(OC)cc5)[C@H]4C)c4ccccc43)cc2)cc1,1.14
13,CCOC(=O)C[C@H]1[C@H](OC(=O)Cc2ccc3c(c2)OCO3)[C@@H](NC(=O)c2ccc3ccccc3c2)c2cc(OCCCO)ccc2N1C(=O)c1ccccc1,0.541
14,COc1ccc(C(=O)O[C@H]2CC[C@]3(C)C4=C(CCC3C2(C)C)[C@]2(C)CC[C@H]([C@H](C)CCCC(C)C)[C@@]2(C)CC4)cc1 (some centres undefined),0.447
15,CN1C(=O)[C@]2(Cc3ccccc3)N=C(c3ccc(OCCCO)cc3)O[C@@H]2c2ccccc21,0.953
16,COc1ccc(CCNC(=O)[C@@]2(C)c3ccccc3C(=O)N(Cc3cc(F)cc(C(F)(F)F)c3)[C@H]2c2ccc(CO)cc2)cc1,-0.307
17,COc1ccc(C(O)C2C=CC3C(=O)NC(=O)C3N2Nc2ccccn2)cc1 (centres undefined),-0.0999
18,CN(C)CCCC[C@@H]1NC(=O)[C@H]2C[C@@H](C(=O)NCCCCCNC(=O)CS)[C@@H](c3cccc(OCCO)c3)N2C1=O,0.612
19,COC(=O)[C@@]1(Cc2ccc(OC)cc2)[C@H]2c3cc(C(=O)N(C)C)n(Cc4cccc5ccccc45)c3C[C@H]2CN1C(=O)c1ccccc1,0.976
20,C#CCN(Cc1ccccc1Br)C(/C=C/c1ccccc1)CO (centres undefined),-1.25
21,COCCOC(=O)N1C(=O)[C@@]2(c3cc(C#CCCO)ccc31)[C@H](C(=O)Nc1nc3ccccc3s1)[C@H]1C(=O)O[C@H](c3ccccc3)[C@H](c3ccccc3)N1[C@@H]2c1ccc(OCCO)cc1,1.07
22,CCOC(=O)C[C@H]1[C@H](OC(=O)c2ccc(C(=O)c3ccccc3)cc2)[C@@H](NC(=O)c2ccc(-c3ccccc3)cc2)c2cc(OCCCO)ccc2N1C(=O)c1ccccc1,0.989
23,COc1ccc([Si](C)(C)[C@@H]2[C@@H](CC(=O)N3Cc4ccccc4C[C@H]3CO)O[C@]3(C(=O)N(C)c4c(Br)cc(C)cc43)[C@H]2C)cc1,1.13
24,O=C1OCCC=C[C@H]2OC34C=CCN(CCN5CCOCC5)C(=O)[C@H]3N(CCCCCCO)C(=O)[C@@H]4C12 (some centres undefined),0.0309
